In PubChem BioAssay (NCI):
Compounds without any hit were thinned out: in the full panel of roughly 83,000, 20% have a hit.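 Step 1: grow cells in 96-well plates. Step 2: add test compound at a single concentration. Step 3: incubate 48 h. Step 4: record percent growth.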 A number with no mark means an inactive call. Activity calls are given as the source filed them. Rule for the calls: active = growth percent below 10; inactive = the rest.

How the values were obtained:
Experiment in all cases: NCI-60 one-dose screen, 48 h (100 = growth as untreated, 0 = no growth, -100 = all killed)
Settings in all cases: 10 µM unless noted
[1] = test system: SK-MEL-2 melanoma
[2] = test system: EKVX NSCLC
[3] = test system: SN12C renal
[4] = test system: UO-31 renal
[5] = test system: TK-10 renal
[6] = test system: ACHN renal
[7] = test system: CAKI-1 renal
[8] = test system: A498 renal
[9] = test system: CCRF-CEM leukemia
[10] = test system: MOLT-4 leukemia
[11] = test system: SR leukemia
[12] = test system: RPMI-8226 leukemia
[13] = test system: OVCAR-8 ovarian
[14] = test system: OVCAR-5 ovarian
[15] = test system: OVCAR-4 ovarian
[16] = test system: SK-OV-3 ovarian
[17] = test system: IGROV1 ovarian
[18] = test system: OVCAR-3 ovarian
[19] = test system: HS 578T breast
[20] = test system: NCI/ADR-RES ovarian

Row | Structure (SMILES) | growth [1] | growth [2] | growth [3] | growth [4] | growth [5] | growth [6] | growth [7] | growth [8] | growth [9] | growth [10] | growth [11] | growth [12] | growth [13] | growth [14] | growth [15] | growth [16] | growth [17] | growth [18] | growth [19] | growth [20]
1 | CN(C)CCCNC(=O)c1cc(NC(=O)c2cc(NC(=O)c3ccc(C#Cc4ccccc4)cc3)cn2C)cn1C | -88.8% (active) | 27% | -18.5% (active) | 36.1% | 42.9% | 19.2% | 18.6% | 83.5% | -24.3% (active) | -29.5% (active) | -46.3% (active) | -49% (active) | -0.647% (active) | 36.8% | 43.6% | 46.5% | 34.3% | -2.81% (active) | 31.7% | 
2 | N=C1N=C(SCc2nc3ccccc3[nH]2)NC(=O)/C1=C/c1ccc(Cl)cc1 | 105% | 106% | 98.6% | 70.5% | 143% | 99.6% | 85.9% | 122% | 100% | 99.5% | 98.7% | 96.9% | 102% | 113% | 95.6% | 111% | 110% | 114% | 98.3% | 
3 | COc1ccc2c(c1)c(-c1cc(N)n3nc(-c4cn(C)c5ccccc45)cc3n1)cn2C | -92.4% (active) | -63.1% (active) | -59.6% (active) | -88.3% (active) | -79% (active) | -98.7% (active) | -77.4% (active) | -20.3% (active) | -24.3% (active) | 0.804% (active) | 6.15% (active) | -14.5% (active) | -94.4% (active) | -38.8% (active) | -64.2% (active) | -79.5% (active) | -40.3% (active) | -67.4% (active) | -20.7% (active) | 
4 | N#Cc1c(-c2ccc(Cl)cc2)nc2n[nH]c(-c3ccc(Cl)cc3)c2c1-c1ccc(C(F)(F)F)cc1 | -66.9% (active) | -10.5% (active) | -5.91% (active) | -1.42% (active) | 15.9% | 2.15% (active) | -20.1% (active) | 50.5% | -7.76% (active) | 12.8% | -21.8% (active) | -2.57% (active) | 16.2% | -41.8% (active) | 2.98% (active) | 3.06% (active) | -15% (active) | -13.9% (active) |  | 
5 | CC(=O)Oc1ccccc1C(=O)[Se]C(=NC1CCCCC1)NC1CCCCC1 | -74.5% (active) | -97.6% (active) | -99.3% (active) | -100% (active) | -98.8% (active) | -73.8% (active) | -97.7% (active) | -5.3% (active) | 4.94% (active) | -22.2% (active) | -15.7% (active) | 4.77% (active) | -81.8% (active) | -89.6% (active) | -85.9% (active) | -99.1% (active) | -94% (active) | -71.6% (active) |  | 
6 | CC(=O)/C=C/c1cccc2c1C(=O)NC(C)(c1cc3cc(Br)ccc3oc1=O)N2 (stereo unspecified) | -0.79% (active) | 34.3% | 12.7% | 22% | 58.6% | 22.7% | 21.3% | 104% | 0.825% (active) | -6.34% (active) | -0.625% (active) | 2.71% (active) | 24.9% | 30.8% | 27.2% | 52.6% | 25.3% | 28.1% | 46.6% | 
7 | COc1cc(C2CC(c3cc(OC)c(OC)c(OC)c3)=Nc3c(N)nc(N)nc3N2)ccc1Oc1nc(NCCO)nc(N2CCOCC2)n1 (stereo unspecified) | 105% | 84.3% | 93% | 84.1% | 120% | 101% | 80.8% | 105% | 102% | 96.7% | 93.1% | 95.5% | 99.9% | 106% | 107% | 104% | 104% | 107% | 95% | 
8 | COc1ccc(NC(=O)[C@@H](N)Cc2ccccc2)cc1C(=O)Nc1cccc(C2CC(=O)c3c(cc(OC)c(OC)c3OC)O2)c1 (stereo partly specified) | 77.9% | 72.9% | 56.4% | 33.8% | 94.8% | 54.2% | 54.1% | 96.3% | 15% | 19.5% | 14.7% | 20.2% | 29.1% | 101% | 54.7% | 152% | 74.5% | 64% | 77.6% | 39.3%
9 | CN(C)CCn1c2ccccc2c2nc3ccc([N+](=O)[O-])cc3nc21 | -10.6% (active) | 17.3% | -9.41% (active) | -47.6% (active) | -1.22% (active) | -40.8% (active) | -23.8% (active) | -41.7% (active) | 17.6% | 8.56% (active) | 13% | 20.3% | -15.6% (active) | -0.168% (active) | 16.6% | 8.18% (active) | 4.78% (active) | 7.62% (active) | 10.1% | 8.38% (active)
10 | COc1ccc2[nH]c(O)c(N=NC(=O)Cn3c(-c4ccccc4)nc4cc(C)ccc43)c2c1 | 88.4% | 66.3% | -73.7% (active) | 49.7% | 97.7% | 41.1% | 61.9% | 119% | 8.31% (active) | 18.5% | 1.82% (active) | 10.7% | 1.93% (active) | 62.8% | 45.3% | 89.9% | 51.9% | 37.3% | 25.6% | -5.85% (active)
11 | CC(=O)Nc1ccc(-n2cnc3ccc(-c4ccc(O)cc4)cc32)cc1 | 50.7% | 54.8% | 29.3% | 46.2% | 89.9% | 24.7% | 29.9% | 92.8% | 30.2% | 11.3% | 15.8% | 38.9% | 42.1% | 72.2% | 67.3% | 66.8% | 27.2% | 54.3% | 8.57% (active) | 84.4%
12 | COc1cc2c(c(OC)c1OC)C(=O)CC(c1cccc(NC(=O)c3cc(NC(=O)[C@H](CO)NC(=O)OC(C)(C)C)ccc3Cl)c1)O2 (stereo partly specified) | 11.7% | 62.2% | 27.1% | 48.8% | 78.9% | 46.1% | 31.2% | 91.5% | 21.8% | 12.5% | 19.4% | 17.9% | 21.9% | 86.8% | 47.9% | 81.7% | 36.8% | 27.4% | 28.7% | 76.4%
13 | CCS(=O)(=O)N1CCCC(C(=O)Nc2nc3ccc(NC(=O)c4ccc(F)c(OC)c4F)cc3s2)C1 (stereo unspecified) | 61.1% | 46.8% | 83.7% | 54.5% | 83.8% | 63.5% | 57.6% | 87.9% | 29.5% | 9.19% (active) | 27.8% | 30.4% | 57.7% | 101% | 39.4% | 70.2% | 80.9% | 62.3% | 47.6% | 52%
14 | Cn1cc(-c2nc(N)nnc2-c2c[nH]c3ccc(F)cc23)c2cccnc21 | 85.6% | 62.3% | 49.3% | 14.8% | 44.6% | 14.9% | 12.6% | 36.8% | 27.5% | 18.2% | 17.8% | 44.7% | 50.3% | 80.2% | 70.7% | 41.3% | 22.3% | 60.7% | 15.1% | 52.1%
15 | Cn1cc(-c2cc3nc(-c4c[nH]c5ccc(Cl)cc45)cc(N)n3n2)c2ccccc21 | -89.8% (active) | -88.6% (active) | -65.9% (active) | -98.6% (active) | -92.1% (active) | -100% (active) | -94.6% (active) | -62.7% (active) | -21.5% (active) | -36.1% (active) | 5.34% (active) | -38.7% (active) | -64.7% (active) | -89.2% (active) | -67.4% (active) | -86.5% (active) | -53.1% (active) | -62.7% (active) | -27.1% (active) | -29.7% (active)
